BRCA1 expr act – increases BRCA1 expression; MCF7-BRCA1-FFLuc reporter, luminescence, 48 h; response scale: scaled: vehicle 0%, 10 µM genistein 100%; Potency, µM (doses to about 46.1 µM), for inactives: top-dose activation, hits mostly activators; 380,000 compounds, 1.1% hits; further: potency means the concentration at half of the fitted maximal effect; nearly all actives have a fitted effect of over 80% in size
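Luminescence from a BRCA1-driven firefly luciferase in MCF7 cells was the read-out, taken 15 min after substrate addition following 48 h compound exposure at 37 °C. Data were normalized to a 10 microM genistein control and DMSO vehicle.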
ELG1 DNA repair – blocks ELG1-dependent DNA repair in HEK293T cells | AID 504467 | 330,000 compounds, 2.3% hits | HEK293T ELG1-luciferase reporter, luminescence, 16 h; DNA damage induced by 5-fluorouridine | Potency, µM (doses to about 46.1 µM), for inactives: at the highest dose activity change, negative = inhibition, usual class: inhibitors; further: potency means the concentration at half of the fitted maximal effect; on the % scale 0 is the no-effect control and ±100 the full control effect; nearly all actives have a fitted effect of over 55% in size
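Reporter activity after DNA damage by 5-fluorouridine is monitored. Compound-treated cells incubate 16 hr at 37 °C, then ONE-Glo is added for 30 min before luminescence reading.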
Nrf2 ARE act – activates Nrf2 signaling; Potency, µM (top dose mostly 46.1 µM), inactives show at the top dose activation, hits mostly activators; 410,000 compounds, 0.31% hits; AREc32 ARE-luciferase reporter (MCF7-derived line), luminescence, 24 h; AID 624171; further: potency means the concentration at half of the fitted maximal effect; % of control where 0% means no effect; nearly all actives have a fitted effect of over 65% in size
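AREc32 cells carrying an ARE-driven firefly luciferase, 1000 cells/well in OPTI-MEM with 5% FBS, dosed after overnight attachment and incubated 24 hr at 37 deg C. Steady-Glo luminescence read after 30 min at RT.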
IL-2 act – IL-2 activation; IL-2 activation reporter assay, cell-based qHTS; stimulated with anti-CD3/CD4/CD28 beads; in transgenic mouse T cells; activation, % (series mostly up to about 46 µM); 360,000 compounds, 0.065% hits; in the data active means activation above about 50%; inconclusive means mostly about 30% to 49%; further: 0% is about no effect
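Using fluorescent plate cytometry, EGFP and DsRed are detected in transgenic mouse T cells stimulated 18 h at 37 degrees C with antibody-coated beads after 60 min compound pretreatment.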
* hit, by the source's call; ? = inconclusive; nt = no result shown; [ ] = another dose, or the depositor's remark. Only some compounds are listed: those with a hit (about 3.1% of all), similar ones and a draw of the others. Unless noted, the call rests on the fitted dose curve; in most records, active means well fitted curve in the direction sought with a large enough effect; inconclusive means small, poorly fitted or top-dose-only effect, or another doubt; inactive means no such curve, though single readings can be large; an effect the other way counts as inactive or inconclusive.

SMILES	BRCA1 expr act	ELG1 DNA repair	Nrf2 ARE act	IL-2 act
CCc1ccc(Cn2c(CNS(=O)(=O)c3ccc([N+](=O)[O-])cc3)nc3cccnc32)cc1	nt	nt	3%	nt
O=C1c2ccccc2C(=O)N1CCSc1nc2ccccc2c(=O)n1CCCN1CCOCC1	-10%	7%	0%	-6
Cc1sc(NC(=O)c2ccco2)c(CN2CCCCC2)c1C	-27%	-1%	8.9µM*	-2
O=C(Nc1nc2cc(Cl)ccc2s1)C1CCCN(S(=O)(=O)c2cccc3cccnc23)C1 (configuration not stated)	-21%	16µM*	-3%	-4
c1ccc2c(c1)nc(NCCN1CCOCC1)c1nncn12	-28%	?	0%	1
CCn1c(=O)c([N+](=O)[O-])c(N2CCSCC2)c2ccccc21	-37%	6.5µM*	0%	-1
C/C(=N\NC(=O)c1ccco1)c1ccc(NC(=O)c2ccccc2)cc1	86%	?	0%	-2
O=C(Nc1ccc(F)cc1F)c1noc2c1CCc1ccccc1-2	nt	nt	14%	nt
Cc1nc2cc(NS(=O)(=O)c3ccc(Br)cc3)ccc2n1C	-11%	21µM*	0%	-1
O=C(CCc1nc2cccnc2n1Cc1cccs1)Nc1cccc(Cl)c1	nt	nt	0%	nt
O=C(N/N=C/C(Cl)=C/c1ccccc1)c1ccccc1F	10µM*	?	?	2
Cn1c(CCc2nc3ccccc3[nH]2)nnc1SCC#N	0%	21µM*	3%	-2
O=C(NCC1CCCO1)c1cc([N+](=O)[O-])ccc1N1CCC(Cc2ccccc2)CC1 (configuration not stated)	1%	23µM*	-1%	0
CSc1nn(Cc2ccc(F)cc2)c(N)c1S(=O)(=O)c1ccc(Cl)cc1	-58%	nt	-1%	nt
Cc1ccc2oc3c(SCc4nc5ccccc5[nH]4)nc(C)nc3c2c1	0%	0%	7%	-2
COc1cccc(C2=CC(c3ccc(C)cc3)n3ncnc3N2)c1 (configuration not stated)	nt	-6%	nt	nt
COC(=O)c1ccc(COc2ccccc2/C=C(\C#N)C(=O)Nc2c(C)cccc2C)cc1	-69%	26µM*	20%	-4
O=C(C1=C[C@H](c2coc3ccccc3c2=O)C[C@H](OCc2ccc(CO)cc2)O1)N1CCN(Cc2ccc3c(c2)OCO3)CC1	-4%	13µM*	6%	-1
COc1cc(/C=C/C(=O)OCC(=O)N2c3ccccc3NC(=O)C2(C)C)cc(OC)c1OC	-55%	10µM*	-3%	0
COc1cc(CN2C[C@@H](CO)O[C@@H](n3cnc4c(NC5CCCC5)ncnc43)C2)cc(OC)c1OC	-6%	nt	0%[9.22 µM]	1
CCC(=O)Nc1ccc(C(=O)Cn2ncc(Cl)c(Cl)c2=O)cc1	-82%	?	6.3µM*	-1
O=C1CSC(=S)N1/N=C/c1ccc(O)c(O)c1O	-4%	23µM*	10%	-1
Cc1c(C(=O)Nc2ccc(F)c(Cl)c2)sc2nc3n(c(=O)c12)CCC3	nt	nt	1%	nt
O=C(Cn1ncc(Cl)c(Cl)c1=O)Nc1ccc2c(c1)OCO2	-78%	6.5µM*	?	0
CC(=O)Oc1cccc(Nc2ncnc3ccccc23)c1	5%	2%	5%	1
SMILES	BRCA1 expr act	ELG1 DNA repair	Nrf2 ARE act	IL-2 act
O=C(NC(=S)Nc1ccc(O)cc1)c1ccccc1Cl	?	?	20%	1
C[C@H]1CN([C@@H](C)CO)C(=O)CCCn2nncc2CO[C@H]1CN(C)S(=O)(=O)c1ccc(Oc2ccccc2)nc1	10%	nt	1%	-1
Cc1ccccc1C(=O)NC(C(=O)Nc1nc2c(s1)CCCC2)C(C)C (configuration not stated)	-48%	21µM*	1%	-2
CSc1nccc(-c2c(-c3ccc(Cl)cc3)noc2C)n1	4%	5%	0%	0
O=C(CC(Nc1ccc(F)cc1)C(=O)O)c1ccccc1 (configuration not stated)	?	?	20µM*	1
CCOC(=O)C1CCN(C(=O)c2sc3nc(C)nc(N4CCC(C)CC4)c3c2C)CC1	-1%	23µM*	0%	-3
O=C(Nc1ccccc1F)c1ccc([N+](=O)[O-])s1	-98%	23µM*	3%	-4
O=C(Nc1ccc(F)cc1F)c1csc(-c2cccs2)n1	-51%	?	10µM*	1
CCCNC(=O)C1(C)CCCN(Cc2cc(-c3ccccc3)n(C)n2)C1 (configuration not stated)	0%	nt	0%	0
CSc1ncc(C(=O)NCc2ccc(Cl)cc2)c(C(F)(F)F)n1	nt	nt	-1%	nt
c1ccc(CNc2c3c(nc4ncnn24)CCCC3)nc1	0%	?	0%	1
N#CC1=C(N)Oc2c(ccc3ccccc23)C1c1ccsc1 (configuration not stated)	-27%	?	8.9µM*	0
O=C(Nc1nnc(C2CCCCC2)s1)c1ccc(Br)s1	5µM*	?	-1%	2
Cc1ccc(-n2nc(C)c3c(C(=O)NCc4ccccc4)cc(C4CC4)nc32)cc1	nt	nt	-1%	nt
CCOc1ccc(N(C)S(=O)(=O)c2ccc(C)c(C(=O)N3CCN(Cc4ccc5c(c4)OCO5)CC3)c2)cc1	-58%	16µM*	3%	-1
CCCn1c(SCC(=O)Nc2ccccc2N2CCCCC2)nc2c1c(=O)n(C)c(=O)n2C	-63%	7.3µM*	-1%	-2
COc1cccc(-c2cc(C(=O)N3CCCCC3C)no2)c1 (configuration not stated)	2.8µM*	?	0%	2
COc1ccc(-c2cc(C(=O)Nc3cccc(O)c3)on2)cc1OC	nt	nt	4%	nt
CN(CC(=O)Nc1cccc(S(=O)(=O)N2CCOCC2)c1)CC(=O)Nc1ccc(Cl)c(C(F)(F)F)c1	-74%	13µM*	3%	-6
COc1cccc(C(=O)NC2CCN(CC(=O)Nc3cccc(C)c3C)CC2)c1	13%	-13%	0%	0
COc1cccc(Nc2nc(NCCO)c3ccccc3n2)c1	0%	16µM*	3%	-1
COc1cc(-c2nnn(Cc3ccccc3C)n2)cc(OC)c1OC	-29%	23µM*	11%	-1
CCN(CC)S(=O)(=O)c1cccc(-c2nnc(SCc3ncc(-c4ccccc4)o3)n2C)c1	-9%	21µM*	1%	-1
COc1ccc(OC)c(CNC(=O)c2ccc(C)c(NC(=O)c3nsc4ccccc34)c2)c1	nt	nt	4%	nt
O=C(CN1C(=O)C2(SCC(=O)N2c2cccc(Cl)c2)c2ccccc21)NC1CCCCC1 (configuration not stated)	-32%	nt	0%	nt
SMILES	BRCA1 expr act	ELG1 DNA repair	Nrf2 ARE act	IL-2 act
COC(=O)c1cccc(NC(=O)NC23CC4CC(CC(C4)C2)C3)c1	41%	?	0%	-2
Cc1ccccc1CN1C(=O)c2ccccc2S(=O)(=O)c2ccc(C(=O)OCC3CCCO3)cc21 (configuration not stated)	nt	nt	2%	nt
CCc1nc(Cl)c(C#N)c2c1CCCC2	0%	13µM*	0%	-1
Cc1ccc(S(=O)(=O)C2CCN(c3nc(-c4cccs4)nc4ccccc34)CC2)cc1	0%	nt	nt	nt
Cc1scc(C(=O)N/N=C/c2ccc(Cl)s2)c1C	7.1µM*	?	0%	-1
COc1cc(C)c(C)cc1S(=O)(=O)Nc1cccc(-c2ccc(N3CCOCC3)nn2)c1	nt	nt	3%	nt

Screens from PubChem.
